Compound: Cc1ccc(-c2ccc3c(ccc4sc5c(c43)NC[C@@H](C)NC5=O)n2)cn1
Experiment: kinase activity remaining relative to vehicle control; higher = less inhibition
Description: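 In vitro radiometric kinase profiling of the MK2 inhibitor PF-3644022 at 0.1, 1 and 10 µM against a panel of kinases (MRC International Centre for Kinase Profiling, Dundee). Read-out is % kinase activity remaining relative to the vehicle control, mean of n=2.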

UniProt P16234, sequence (P16234 whole entry, looked up): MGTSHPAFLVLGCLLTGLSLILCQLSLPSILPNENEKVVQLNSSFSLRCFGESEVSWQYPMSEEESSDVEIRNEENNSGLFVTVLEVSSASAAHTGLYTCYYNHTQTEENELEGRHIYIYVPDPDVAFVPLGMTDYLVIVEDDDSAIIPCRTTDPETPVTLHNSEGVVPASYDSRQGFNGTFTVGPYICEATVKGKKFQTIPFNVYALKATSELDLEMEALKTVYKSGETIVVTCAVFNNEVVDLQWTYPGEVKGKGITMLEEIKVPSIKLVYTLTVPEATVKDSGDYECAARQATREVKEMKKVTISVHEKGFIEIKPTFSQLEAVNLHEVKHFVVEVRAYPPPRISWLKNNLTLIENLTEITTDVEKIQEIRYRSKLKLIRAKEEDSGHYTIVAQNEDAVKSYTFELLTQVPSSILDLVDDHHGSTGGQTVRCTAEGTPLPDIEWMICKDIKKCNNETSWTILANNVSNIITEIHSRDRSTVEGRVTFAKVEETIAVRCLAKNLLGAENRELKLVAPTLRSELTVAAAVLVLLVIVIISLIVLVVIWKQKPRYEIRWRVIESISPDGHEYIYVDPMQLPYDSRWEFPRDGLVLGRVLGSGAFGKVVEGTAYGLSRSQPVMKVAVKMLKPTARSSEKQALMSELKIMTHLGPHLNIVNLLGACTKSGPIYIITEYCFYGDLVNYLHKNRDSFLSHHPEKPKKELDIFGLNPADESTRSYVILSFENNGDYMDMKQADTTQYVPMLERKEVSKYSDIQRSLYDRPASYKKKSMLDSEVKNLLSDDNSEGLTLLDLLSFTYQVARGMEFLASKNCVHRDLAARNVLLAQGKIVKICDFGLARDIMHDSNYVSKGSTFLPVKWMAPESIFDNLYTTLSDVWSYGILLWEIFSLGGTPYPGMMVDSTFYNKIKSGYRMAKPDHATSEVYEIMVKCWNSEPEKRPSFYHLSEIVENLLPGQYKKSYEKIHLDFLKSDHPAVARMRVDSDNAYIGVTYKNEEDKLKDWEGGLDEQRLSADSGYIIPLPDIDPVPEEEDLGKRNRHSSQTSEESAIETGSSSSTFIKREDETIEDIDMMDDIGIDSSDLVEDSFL
UniProt Q6IQ55, sequence (Q6IQ55 whole entry, looked up): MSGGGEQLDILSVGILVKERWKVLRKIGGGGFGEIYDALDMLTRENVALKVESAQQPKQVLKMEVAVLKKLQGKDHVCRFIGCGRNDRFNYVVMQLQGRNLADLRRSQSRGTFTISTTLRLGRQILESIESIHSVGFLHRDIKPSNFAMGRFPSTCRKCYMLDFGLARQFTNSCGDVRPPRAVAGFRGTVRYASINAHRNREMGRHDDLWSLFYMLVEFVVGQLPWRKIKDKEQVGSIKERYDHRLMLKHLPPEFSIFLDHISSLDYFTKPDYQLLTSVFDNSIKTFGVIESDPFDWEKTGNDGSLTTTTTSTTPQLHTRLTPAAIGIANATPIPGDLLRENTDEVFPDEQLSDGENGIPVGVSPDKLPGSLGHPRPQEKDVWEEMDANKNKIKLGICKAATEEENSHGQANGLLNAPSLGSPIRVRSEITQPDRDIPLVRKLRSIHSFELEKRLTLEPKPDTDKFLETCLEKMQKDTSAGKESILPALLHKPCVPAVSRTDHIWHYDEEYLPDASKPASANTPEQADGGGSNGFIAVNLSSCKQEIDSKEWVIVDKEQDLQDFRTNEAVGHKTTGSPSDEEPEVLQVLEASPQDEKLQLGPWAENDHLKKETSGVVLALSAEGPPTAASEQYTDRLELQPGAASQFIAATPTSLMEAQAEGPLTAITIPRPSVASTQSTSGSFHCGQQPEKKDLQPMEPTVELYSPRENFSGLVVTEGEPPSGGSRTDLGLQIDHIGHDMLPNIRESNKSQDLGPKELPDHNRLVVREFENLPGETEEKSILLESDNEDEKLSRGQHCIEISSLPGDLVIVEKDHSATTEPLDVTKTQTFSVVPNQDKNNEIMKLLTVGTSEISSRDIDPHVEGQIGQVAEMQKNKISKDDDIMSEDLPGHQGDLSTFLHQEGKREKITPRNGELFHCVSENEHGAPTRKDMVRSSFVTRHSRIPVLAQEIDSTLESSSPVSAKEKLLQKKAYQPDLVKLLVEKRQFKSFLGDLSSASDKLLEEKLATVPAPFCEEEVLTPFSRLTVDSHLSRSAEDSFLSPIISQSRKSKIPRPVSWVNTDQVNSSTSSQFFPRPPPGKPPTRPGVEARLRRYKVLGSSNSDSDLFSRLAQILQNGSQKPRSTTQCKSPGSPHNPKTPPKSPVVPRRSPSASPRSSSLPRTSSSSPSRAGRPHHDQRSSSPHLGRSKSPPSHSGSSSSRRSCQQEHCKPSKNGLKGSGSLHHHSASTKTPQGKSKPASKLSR
UniProt P17948, sequence (P17948 whole entry, looked up): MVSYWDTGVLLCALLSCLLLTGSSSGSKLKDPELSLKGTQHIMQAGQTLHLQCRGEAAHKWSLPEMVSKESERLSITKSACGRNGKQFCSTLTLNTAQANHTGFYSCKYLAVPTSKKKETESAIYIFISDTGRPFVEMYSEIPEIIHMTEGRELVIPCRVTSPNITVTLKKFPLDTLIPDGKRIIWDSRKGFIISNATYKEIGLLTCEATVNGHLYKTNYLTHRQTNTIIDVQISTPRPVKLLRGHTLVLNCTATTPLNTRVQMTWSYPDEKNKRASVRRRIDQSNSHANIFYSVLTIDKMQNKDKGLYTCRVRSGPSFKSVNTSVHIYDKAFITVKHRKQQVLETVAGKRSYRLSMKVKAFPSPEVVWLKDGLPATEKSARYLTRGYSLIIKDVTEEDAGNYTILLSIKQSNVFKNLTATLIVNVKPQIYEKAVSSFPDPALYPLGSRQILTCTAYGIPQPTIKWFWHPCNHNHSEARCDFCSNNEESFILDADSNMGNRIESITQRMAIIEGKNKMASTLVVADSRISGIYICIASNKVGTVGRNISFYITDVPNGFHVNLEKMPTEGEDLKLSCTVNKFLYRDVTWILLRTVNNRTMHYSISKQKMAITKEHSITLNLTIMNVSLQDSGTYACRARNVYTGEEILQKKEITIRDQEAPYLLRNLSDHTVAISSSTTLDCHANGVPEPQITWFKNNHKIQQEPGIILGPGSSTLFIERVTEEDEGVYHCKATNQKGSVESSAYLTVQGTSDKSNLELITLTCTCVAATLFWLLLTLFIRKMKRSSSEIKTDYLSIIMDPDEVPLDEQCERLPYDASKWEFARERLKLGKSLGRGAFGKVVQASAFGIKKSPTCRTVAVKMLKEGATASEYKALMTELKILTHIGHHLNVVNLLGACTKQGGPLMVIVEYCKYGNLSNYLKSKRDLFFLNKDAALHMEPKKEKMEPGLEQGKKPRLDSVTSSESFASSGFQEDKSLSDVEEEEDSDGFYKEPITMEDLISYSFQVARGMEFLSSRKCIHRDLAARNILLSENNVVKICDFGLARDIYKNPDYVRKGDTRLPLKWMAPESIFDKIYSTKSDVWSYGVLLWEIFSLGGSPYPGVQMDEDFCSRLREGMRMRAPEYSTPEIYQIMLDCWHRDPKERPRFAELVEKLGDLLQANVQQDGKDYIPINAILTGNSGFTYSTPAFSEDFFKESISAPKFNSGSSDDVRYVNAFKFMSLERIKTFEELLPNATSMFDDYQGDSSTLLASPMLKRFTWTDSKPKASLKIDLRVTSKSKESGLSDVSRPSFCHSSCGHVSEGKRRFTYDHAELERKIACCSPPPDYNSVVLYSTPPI
UniProt Q06187, sequence (Q06187 whole entry, looked up): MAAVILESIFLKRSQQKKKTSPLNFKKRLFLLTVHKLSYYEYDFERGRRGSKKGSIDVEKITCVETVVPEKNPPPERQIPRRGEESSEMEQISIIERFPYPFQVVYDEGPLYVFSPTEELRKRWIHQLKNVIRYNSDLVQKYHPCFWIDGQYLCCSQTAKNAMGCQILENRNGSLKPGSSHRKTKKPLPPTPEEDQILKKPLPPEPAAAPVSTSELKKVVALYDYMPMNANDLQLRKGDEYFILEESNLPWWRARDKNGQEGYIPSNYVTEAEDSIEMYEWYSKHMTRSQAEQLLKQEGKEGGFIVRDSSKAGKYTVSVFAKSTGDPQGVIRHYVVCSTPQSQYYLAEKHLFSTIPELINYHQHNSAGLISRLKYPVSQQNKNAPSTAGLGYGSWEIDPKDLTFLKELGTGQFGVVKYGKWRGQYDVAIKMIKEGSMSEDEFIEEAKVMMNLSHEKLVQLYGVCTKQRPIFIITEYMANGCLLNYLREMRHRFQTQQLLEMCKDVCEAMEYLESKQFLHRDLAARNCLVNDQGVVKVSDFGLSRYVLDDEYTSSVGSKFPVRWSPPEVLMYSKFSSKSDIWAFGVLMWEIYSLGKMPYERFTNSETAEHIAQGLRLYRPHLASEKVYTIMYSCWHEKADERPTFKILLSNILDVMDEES

Row | Target | kinase activity remaining (inhibitor concentration 0.1 µM) [%] | kinase activity remaining (inhibitor concentration 1 µM) [%] | kinase activity remaining (inhibitor concentration 10 µM) [%]
1 | BTK (UniProt Q06187) | 120 | 118 | 107
2 | TTBK2 (UniProt Q6IQ55) | 122 | 122 | 103
3 | PDGFRA (UniProt P16234) | 104 | 108 | 104
4 | IKK epsilon | 98 | 95 | 44
5 | VEGFR1 (UniProt P17948) | 112 | 118 | 65
